According to PubChem BioAssay AID652104 (National Center for Advancing Translational Sciences (NCATS), 2013):
Screen size: about 410,000 compounds; about 7,200 (1.8%) were called active. Inconclusive results (about 7%) are left out. Shown is part of a subset that was picked to be rich in actives. Entries that show only a call come without a potency. Values without a mark were called inactive. The call rests on the fitted dose curve; in most records, active means well fitted activation curve with a large enough effect; inconclusive means small, poorly fitted or top-dose-only effect, or another doubt; inactive means no such curve, though single readings can be large or run the other way.

Experiment: qHTS of TDP-43 Inhibitors; further: nearly all actives have a fitted effect of over 50% in size
Conditions: TDP-43 expressing yeast growth rescue, BacTiter-Glo, 24 h; series mostly up to 46.1 µM
Method in brief: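 Yeast expressing TDP-43 (pregrown in raffinose, seeded at OD600=0.02 in galactose medium) exposed to compounds 24 hr at 30 deg C. Growth read by BacTiter-Glo luminescence; rescue of toxicity appears as increased signal.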
Potency means the concentration at half of the fitted maximal effect.

Compound	Potency	growth rescue (activation)
Cc1ccc(Cn2c(C)c3cnn(CC(=O)NCc4ccccc4)c(=O)c3c2C)cc1	inactive	–
Cc1ccc(NC(=O)COc2ccc(-n3ccnc3)cc2)cc1Cl	inactive	–
CCOC(=O)c1ccc(NC(=O)CSc2nc3c([nH]c4ccccc43)c(=O)n2C)cc1	inactive	–
CCCCn1c(=S)[nH]c2ccccc2c1=O	14.1 µM (active)	–
CCCn1c2ccccc2c2cnn(CC(=O)NCC3CCN(Cc4ccc(C)cc4)CC3)c(=O)c21	inactive	–
O=C(Nc1ccc2c(c1)OCO2)C1CC(c2c(F)cccc2Cl)=NO1 (stereo not drawn)	10 µM (active)	–
COc1ccccc1N1CCN(c2ncnc3sc(C)c(-c4ccccc4)c23)CC1	17.8 µM (active)	–
COc1ccc2c(c1)C=C(C(=O)NCc1cc(Br)ccc1OC)CO2	–	5.98% [at 9.22 µM]
NC(=O)c1sc2nc3c(c(-c4ccccc4)c2c1N)CCC3	28.2 µM (active)	–
COc1ccc(NC(=O)C(c2ccncc2)n2c(=O)c(-c3cc4ccccc4[nH]3)nc3ccccc32)cc1 (stereo not drawn)	17.8 µM (active)	–
O=C(Nc1ccc2c(c1)OCO2)c1sc2cc(Cl)ccc2c1Cl	inactive	–
N/C(=N\OC(=O)N1c2ccccc2Sc2ccccc21)c1ccc(Br)cc1	inactive	–
CC(C)NS(=O)(=O)c1ccc(NC(=O)C2CCCCC2)cc1	inactive	–
CCC(C)N(C(=O)CSc1ncnc2c1cnn2-c1ccccc1)C1CCS(=O)(=O)C1 (stereo not drawn)	inactive	–
O=C(NNc1nc(N2CCCC2)nc(N2CCCC2)n1)c1ccccc1	inactive	–
CCc1nccn1S(=O)(=O)c1cc(Br)ccc1Br	inactive	–
COc1ccc(Nc2nc(NCc3ccco3)nc(N/N=C/c3ccccc3Cl)n2)cc1	17.8 µM (active)	–
CN1C(=O)c2[nH]nc(-c3ccc(F)cc3)c2C1c1ccccn1 (stereo not drawn)	inactive	–
O=C(COc1ccc2ccccc2c1)N1CCN(C(=O)c2cccs2)CC1	inactive	–
COc1ccc(Nc2ncc(C(=O)N3CCN(c4ccccc4OC)CC3)c3ccccc23)cc1	inactive	–
Cc1cccc(C)c1NC(=O)C(Cl)C(=O)c1ccccc1 (stereo not drawn)	3.98 µM (active)	–
CCn1c(=O)c2cc(C(=O)Nc3cccc(C(C)=O)c3)sc2c2ccccc21	inactive	–
Cc1cccc(C(=O)N2CCc3cc(CNC(=O)Cc4ccc(F)cc4)ccc32)c1	inactive	–
COc1ccc(CC(=O)Nc2nnc3n2CCS3)cc1OC	inactive	–
CCc1noc(C)c1C(=O)N1CCCSC1=Nc1ccccc1OC	inactive	–
Cc1ccc(-n2c(=O)c3cccnc3n2CC(=O)Nc2ccccc2C(F)(F)F)cc1C	inactive	–

Compound	Potency	growth rescue (activation)
O=C(OCc1ccc(-c2ccccc2)cc1)c1cccc(O)c1	inactive	–
Cc1cccc(N2CCN(C3=C(c4ccccc4)C(=O)c4ccccc43)CC2)c1C	inactive	–
COCCN(Cc1ccco1)C(=O)Cn1ncc2c([nH]c3ccccc32)c1=O	inactive	–
Cc1ccc(Cn2c(C)c(C(=O)NCc3ccccc3C(F)(F)F)sc2=O)cc1	15.8 µM (active)	–
CCOC(=O)N1CCC(NC(=O)c2cnn(-c3cccc(C)c3)c2C2CCN(C(=O)OC(C)(C)C)CC2)CC1	inactive	–
Cc1nnc(SCC(=O)NCc2ccccc2Cl)c2nn(-c3ccccc3)c(C)c12	inactive	–
Cc1nc2ccccn2c(=O)c1NC(=O)c1c(F)cccc1F	inactive	–
Cc1cccn2c(=O)c3cc(C(=O)NC(C)c4ccccc4)c(=N)n(CCCO)c3nc12 (stereo not drawn)	inactive	–
CC(C)OC(=O)c1ccc(COc2ccc3ccc(=O)oc3c2)o1	11.2 µM (active)	–
CCn1c(SCC(=O)Nc2ccc3c(c2)OCCO3)nc2c(c1=O)SC(C)C2 (stereo not drawn)	inactive	–
CC(=O)c1ccc(NC(=O)c2nc3nc(C)cc(C(F)F)n3n2)cc1	inactive	–
COC(=O)c1ccccc1NC(=O)c1ccc(COc2ccccc2Cl)o1	inactive	–
CCCC(=O)Nc1ccc(NC(=O)c2sc3ccccc3c2Cl)cc1	inactive	–
O=C(Cn1c(-c2cccs2)cc2ccccc21)NCCc1ccc(Cl)cc1	inactive	–
COC(=O)c1sc(=S)n(-c2ccc(Cl)cc2)c1C	12.6 µM (active)	–
Cc1nn(-c2ccccc2)c(-n2cccc2)c1C(=O)O	inactive	–
COc1ccc(NC(=O)c2cc([N+](=O)[O-])ccc2NC(=O)CNC2CCCCC2C)c(OC)c1 (stereo not drawn)	inactive	–
Cc1cc2ccccc2n1CCNC(=O)COc1ccc2ccccc2c1	35.5 µM (active)	–
O=S(=O)(c1ccc(Br)cc1)c1nnn2c1nc(NC1CCCCCC1)c1sccc12	inactive	–
CC(C)(C)NC(=O)NC(=O)COC(=O)CCC1CCCCC1	inactive	–
COc1ccc(C2=NN(C(=O)CSc3nc(=O)n4ccc(C)cc4n3)C(c3ccc(C)cc3)C2)cc1 (stereo not drawn)	inactive	–
O=C(CSc1nccn1-c1cccc(F)c1)NC1CCCC1	inactive	–
CN(C)c1ccnc2sc(C(=O)c3ccccc3)c(N)c12	6.31 µM (active)	–
CC(=O)c1nc2ccccc2n1Cc1ccccc1	11.2 µM (active)	–
COc1ccc(C2CC(=O)n3c(nc4ccccc43)S2)cc1OC (stereo not drawn)	inactive	–
Cc1cc2nc(C(F)(F)F)cc(-c3cccs3)n2n1	inactive	–

Compound	Potency	growth rescue (activation)
Cc1ccc(C(C)C)c(OCCSc2nc3ccccc3n2CC(=O)O)c1	inactive	–
COc1ccc(N2CCN(C(=O)C3CCCN(C(=O)c4cc5sccc5n4C)C3)CC2)cc1 (stereo not drawn)	inactive	–
CCOC(=O)c1ccc(NC(=O)CCS(=O)(=O)c2ccc3c(c2)oc(=O)n3C)cc1	inactive	–
CCSc1nnc(NC(=O)c2cc(=O)c3cc(C)c(C)cc3o2)s1	inactive	–
CCCn1c(C(C)Nc2nc(-c3ccc(C)cc3)cs2)nc2cc(Cl)c(N3CCCCC3)cc21 (stereo not drawn)	inactive	–
CCOc1ccccc1NC(=O)Cn1c2ncccc2c(=O)n1-c1ccc(C)c(C)c1	inactive	–
Cn1nnnc1SCCCNCc1cccc(OCc2ccc(Cl)cc2)c1	inactive	–
Cc1ccc(-c2nnc3c4ccccc4c(C)nn23)cc1NC(=O)c1cccc(Br)c1	inactive	–
Cc1cccc(NC(=O)Cn2cc(S(=O)(=O)Cc3ccccc3Cl)c3ccccc32)c1	inactive	–
COc1ccc2c(c1)CCc1c(C(=O)N3CCCC3)noc1-2	inactive	–
CCOC(=O)c1cc2c(=O)n3ccccc3nc2n(CC2CCCO2)c1=NC(=O)c1ccc(C(C)(C)C)cc1 (stereo not drawn)	inactive	–
O=C(COC(=O)c1ccccc1Br)Nc1nnc(-c2ccccc2)o1	22.4 µM (active)	–
C[C@H]1NS(=O)(=O)c2cc(Cl)ccc2O[C@@H]1c1ccccc1	inactive	–
COc1ccc(Cc2nnc(SCC(=O)c3cccc([N+](=O)[O-])c3)n2C)cc1	inactive	–
CCN(C(=O)CSc1ncnc2c1cnn2-c1ccccc1)C1CCS(=O)(=O)C1 (stereo not drawn)	inactive	–
CCOc1ccccc1NC(=O)Cn1c(=O)n(Cc2ccccc2)c(=O)c2c(C)c(C(=O)N(C)C)sc21	inactive	–
CC(C)Cn1c(-c2ccc(S(=O)(=O)N3CCOCC3)cc2)csc1=Nc1cc(Cl)ccc1Cl	inactive	–
COC(=O)c1scc(-c2ccccc2)c1S(=O)(=O)Nc1ccccc1	12.6 µM (active)	–
COc1ccc(-n2nnnc2CNC(=O)c2ccc3ccccc3c2)cc1	20 µM (active)	–
CCN(C(=O)Cn1c(=O)nc(-c2ccccc2)c2cc(Cl)ccc21)c1cccc(C)c1	inactive	–
Cc1ccc(S(=O)(=O)N2CCc3cc(C(=O)Nc4ccc(Cl)cc4C)ccc32)cc1	inactive	–
Fc1ccc(-c2nn(-c3ccccc3Cl)c3c2cnc2ccccc23)cc1	inactive	–
CCn1nccc1C(=O)Nc1ccc(Cl)c(Cl)c1	17.8 µM (active)	–
COc1ccc(-c2onc(C)c2C)cc1S(=O)(=O)NCCc1ccccc1	15.8 µM (active)	–
CC1(C(=O)NS(=O)(=O)c2ccc3ccccc3c2)CCN1C(=O)C1(c2ccc(Cl)cc2)CCC1 (stereo not drawn)	inactive	–
CCn1c2c(c(=O)n3ncc(C(=O)N4CCN(c5ccccc5)CC4)c13)CN(Cc1ccc(OC)cc1)CC2	inactive	–

Compound	Potency	growth rescue (activation)
COc1ccc(OCc2ccc(-c3nc(C#N)c(N4CCN(c5ccccc5)CC4)o3)o2)cc1	inactive	–
CCOC(=O)C1CCCN(CC(=O)Nc2cc(C)c3c(=O)oc4ccccc4c3n2)C1 (stereo not drawn)	inactive	–
CCOC(=O)N1CCc2c(sc3c2C(=O)NC(c2ccccc2F)N3)C1 (stereo not drawn)	inactive	–
CCn1c2ccccc2c2cc(CC(N)=O)ccc21	inactive	–
COc1cc(Br)c(-c2sc(Nc3ccccc3)n[n+]2-c2ccccc2)cc1OC	inactive	–
O=C(Nc1cccc(NC(=O)c2ccco2)c1)c1cnccn1	12.6 µM (active)	–
Cc1cc(NC(=O)CC(C)C)cc(-c2nc3ncccc3o2)c1O	inactive	–
CNc1ccc(-c2nc(-c3ccccc3C)no2)cc1[N+](=O)[O-]	inactive	–
Cc1[nH]c2ccccc2c1C(c1ccccc1)c1cccs1 (stereo not drawn)	25.1 µM (active)	–
C/C(=N\NC(=O)Cc1ccccc1[N+](=O)[O-])c1cccnc1	inactive	–
CCN(c1ncnc2c1cnn2-c1ccc(C)cc1)C1CCCCC1	inactive	–
CCOC(=O)c1ccc(NC(=O)c2nc(SCc3ccc(F)cc3)ncc2Cl)cc1	inactive	–
Cc1cc(C)cc(NC(c2nnc(-c3cccc(F)c3)o2)c2ccc(F)cc2Cl)c1 (stereo not drawn)	inactive	–
Cc1ccccc1S(=O)(=O)NC(=O)C1(C)CCN1C(=O)Cc1ccc(Cl)cc1Cl (stereo not drawn)	inactive	–
Cc1cc(NC(=O)CSc2nccn2-c2ccc([N+](=O)[O-])cc2)no1	inactive	–
CCOCCCNC(=O)c1cc2c(=O)n3ccccc3nc2s1	inactive	–
COc1ccc(C2NC(=O)N(C)C3=C2C(=O)N(c2ccc(C(=O)O)cc2)C3)cc1 (stereo not drawn)	inactive	–
COc1cc2c(cc1OC)C(c1cccc([N+](=O)[O-])c1)=NCC2	inactive	–
CC(C)(C)c1ccc(OCC(=O)N2CCC(c3nc4ccccc4s3)CC2)cc1	inactive	–
CC1CCN(Cc2nc(-c3ccc(Cl)cc3)no2)CC1	inactive	–
CCN(CCCNC(=O)c1cc(Nc2ccc(OC)cc2)nc2ccccc12)c1cccc(C)c1	inactive	–
Cc1ccccc1-n1c(=O)c2ccccc2n(Cc2ccc(F)cc2)c1=O	inactive	–
CCc1noc(C)c1C(=O)OCC(=O)c1ccc(NC(=O)CC(C)C)cc1	inactive	–
Cc1ccc(CNS(=O)(=O)c2ccc3c(c2)N(C)CCO3)cc1	15.8 µM (active)	–
COc1cc(NS(=O)(=O)c2ccc3ccccc3c2)c2ncccc2c1	12.6 µM (active)	–
